SMILES strings stand for the structures. A number with no mark means an inactive call. The source made the active and inactive calls. Calls follow the shape of the dose curve; as a rule, active = well fitted curve in the direction sought with a large enough effect in the repeat runs; inconclusive = weak or mixed curves; inactive = flat fitted curve, though single readings scatter.
% is scaled to controls: 0 for no effect and ±100 for the full control effect.

The assay is described as follows: qHTS assay to test for compound auto fluorescence at 590 nm (red) in HEK293 cells (AID 720679). Particulars: red autofluorescence 540/590 nm; series mostly up to 91.3 µM; fluorescence, % of fluorescent control: at the top concentration. The source says:
National Center for Advancing Translational Sciences [NCATS]
NIH Chemical Genomics Center [NCGC]
U.S. Environmental Protection Agency [EPA]
National Institutes of Environmental Health Sciences [NIEHS]
National Toxicology Program [NTP]
U.S. Food and Drug Administration [FDA]
Compound auto fluorescence often interferes with screening of the compound library against various biological targets and signaling pathways. Some of these compounds may have fluorophoric properties. Such properties may interfere with the assay outputs resulting in false positives and/or negatives. To decrease such complications and ensure the compound activities are relevant in terms of biological response, the Tox21 10K compound library was screened for auto fluorescence.
From the fluorophores used as reporter signals in our screening assays, the auto fluorescence equivalencies of compounds against three fluorophores have been evaluated: Triamterene, Fluorescein and Rose Bengal sodium for blue, green and red fluorescence, respectively. The fluorescence intensities were measured using Excitation/Emission wavelengths at 405/460nm, 485/535nm and 540/590nm for blue, green and red labels, respectively. This assay includes the red fluorescence data.
Tox21 Assay Protocol Summary:
2,000 HEK293 cells in 5 uL of culture medium containing 10% dialyzed FBS per well were dispensed into black wall/clear bottom 1536-well plates using a Multidrop Combi Dispenser (Thermo Scientific). The assay plates were incubated for 4-5 hr at 37C to allow cell attachment to the well bottom, followed by the transfer of 23 nL compound or DMSO vehicle by a pintool work station (Kalypsys, San Diego, CA). After the assay plates were incubated overnight at 37C and 5% CO2, fluorescence intensities in the assay plates were measured by an Envision (PerkinElmer, Shelton, CT) plate reader using three labels for measuring blue, green and red fluorescence at […] 460, 535 and 590nm respectively.
A general note: Quantitative high-throughput screening tests each substance at several concentrations.
Consider `CCOC(=O)c1cnc2c(cnn2CC)c1NN=C(C)C`, for which the “fluorescence, % of fluorescent control” value is -0.0907% [at 46 µM]. Turning to `c1ccc2sc(SN3CCOCC3)nc2c1`, the “fluorescence, % of fluorescent control” value is 0.0824% [at 46 µM]. With `O=CN(CCO)CCO`, the “fluorescence, % of fluorescent control” value was -0.58%. Turning to `O=C(c1ccccc1O)c1ccccc1O`, the “fluorescence, % of fluorescent control” value was -0.0469%. On the same count and under the same terms, the same measure for `CC(C)C[C@@H](N)C(=O)O`: 0.394% [at 46 µM]; for `CCCn1cc[n+](C)c1C`: 0.127% [at 95.7 µM]; for `CCC1C(=O)OCC1Cc1cncn1C` (stereo not given): 0.002% [at 46 µM].

Take `OCCCCCO`: the “fluorescence, % of fluorescent control” value is 0.0391% [at 95.7 µM]. On the same count and under the same terms, the value for `O=[N+]([O-])c1ccc(/C=N\O)o1` was -0.0988% [at 46 µM]; that for `CN(C)C(=O)Oc1ccc[n+](C)c1` was 0.164% [at 46 µM]. Same read-out and setting: the value for `CCOC(=O)OC(C)OC1=C(C(=O)Nc2ccccn2)N(C)S(=O)(=O)c2ccccc21` (stereo not given) was -0.316% [at 46 µM]; that for `CCOC(=O)c1ccccc1` was -0.483%.

For the compound `CO[C@@]1(NC(=O)CSC[C@@H](N)C(=O)O)C(=O)N2C(C(=O)O)=C(CSc3nnnn3C)CS[C@@H]21`, the “fluorescence, % of fluorescent control” value is 0.0816% [at 46 µM].

Regarding `Cc1ccc(C(=O)c2ccccc2)cc1`, the “fluorescence, % of fluorescent control” value was 0.264%. Still for that read-out and setting: the value for `COc1ccccc1OCC1CNC(=O)O1` (stereo not given) was 0.044% [at 46 µM]. `CCCCCC(C)N` (stereo not given): the “fluorescence, % of fluorescent control” value was -0.813% [at 46 µM]. On to `O=C(O)CC(C(=O)O)S(=O)(=O)O` (stereo not given), for which the “fluorescence, % of fluorescent control” value was -0.967%.

As to `CCCO[Si](OCCC)(OCCC)OCCC`, the “fluorescence, % of fluorescent control” value was 0.0122%.

Turning to `NCCCC[C@H](N[C@@H](CCc1ccccc1)C(=O)O)C(=O)N1CCC[C@H]1C(=O)O`, the fluorescence, % of fluorescent control was -0.247% [at 18.6 µM]. For `CC(C)(C)C(=O)c1ccccc1`, the “fluorescence, % of fluorescent control” value is 0.166%. Still for that read-out and setting: the same measure for `C[N+]1(CC2COC(c3ccccc3)(c3ccccc3)O2)CCCCC1` (stereo not given): -0.0015% [at 46 µM]; for `CCC(C)(CCCC(C)C)OC(C)=O` (stereo not given): -0.333%. Consider `CC(=O)O[C@@]12CO[C@@H]1C[C@H](O)[C@@]1(C)C(=O)[C@H](O)C3=C(C)[C@@H](OC(=O)[C@H](O)[C@@H](NC(=O)OC(C)(C)C)c4ccccc4)C[C@@](O)([C@@H](OC(=O)c4ccccc4)[C@H]21)C3(C)C`, for which the result was inactive. `O=S(=O)(O)c1cc(O)c(O)c(S(=O)(=O)O)c1`: the “fluorescence, % of fluorescent control” value is -0.514%. With `Cc1ncc(COP(=O)(O)O)c(C=O)c1O`, the “fluorescence, % of fluorescent control” value was 0.0796% [at 46 µM]. For `CC1=C(C/C=C(\C)CCC[C@H](C)CCC[C@H](C)CCCC(C)C)C(=O)c2ccccc2C1=O`, the “fluorescence, % of fluorescent control” value is -0.72% [at 46 µM]. Regarding `CC(=O)OCC(=O)[C@@]1(O)[C@H](C)C[C@H]2[C@@H]3CCC4=CC(=O)C=C[C@]4(C)[C@@]3(F)[C@@H](O)C[C@@]21C`, the call was inactive. Regarding `CCCCc1ccc2c(n1)[C@@H](c1ccc(OC)cc1C[C@H](C)C(=O)O)[C@H](C(=O)O)[C@H]2c1ccc2c(c1)OCO2`, the “fluorescence, % of fluorescent control” value is -0.0992%. Still for that read-out and setting: the value for `CC(C)C(=O)OC(=O)C(C)C` was 0.351%. On the same count and under the same terms, the value for `CC1OC1C1CCC2(C)OC2C1` (stereo not given) was -0.177%; that for `CC1=NN(c2cc(S(=O)(=O)O)ccc2Cl)C(=O)C1N=Nc1ccccc1` (stereo not given) was -0.0058%. On to `Nc1c2c(nc3c1CCC3)CCCC2`, for which the “fluorescence, % of fluorescent control” value was -0.155% [at 46 µM]. `CN1CCC(=C2c3ccccc3CCc3cccnc32)CC1`: the “fluorescence, % of fluorescent control” value was -0.704% [at 46 µM].

In the case of `C=CC(=O)OCCCl`, the “fluorescence, % of fluorescent control” value is -0.411% [at 95.7 µM]. Still for that read-out and setting: the same measure for `CC(C)(C#N)Nc1nc(Cl)nc(NC2CC2)n1`: 0.16%; for `CC(=O)NC(=O)c1ccccc1O`: 0.1% [at 46 µM]; for `O=C(O)Cc1csc(-c2ccc(Cl)cc2)n1`: 0.0484% [at 46 µM].

In the case of `CCN(C=O)CC`, the “fluorescence, % of fluorescent control” value is 0.217% [at 95.7 µM].

As for `CC(C)[C@H]1CC[C@@H](C)CC1=O`, the “fluorescence, % of fluorescent control” value is -0.314%. Take `C=CCOCC(O)CO` (stereo not given): the “fluorescence, % of fluorescent control” value was 0.187%.
